In one test the target is AR (gene 367) (UniProt P10275). Kind of test: ACEA_AR_antagonist_80hr: ACEA Biosciences xCELLigence Real-Time Cell Analysis on Androgen Receptor Antagonism for Proliferation (AID 2283787).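 Note: 22Rv1 human prostate cancer cells with growth followed by electrical impedance; hits lower the impedance growth signal relative to DMSO.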 A digest of the protocol: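 Impedance readout (RT-CES), 80 h post-dose; loss-of-signal vs DMSO baseline. 22Rv1 cells in assay medium. Compounds: 8-pt 1:4 series, max 100 uM final, up to 0.5% DMSO; n = 2.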
Chain of AR (gene 367) (P10275 whole entry, looked up): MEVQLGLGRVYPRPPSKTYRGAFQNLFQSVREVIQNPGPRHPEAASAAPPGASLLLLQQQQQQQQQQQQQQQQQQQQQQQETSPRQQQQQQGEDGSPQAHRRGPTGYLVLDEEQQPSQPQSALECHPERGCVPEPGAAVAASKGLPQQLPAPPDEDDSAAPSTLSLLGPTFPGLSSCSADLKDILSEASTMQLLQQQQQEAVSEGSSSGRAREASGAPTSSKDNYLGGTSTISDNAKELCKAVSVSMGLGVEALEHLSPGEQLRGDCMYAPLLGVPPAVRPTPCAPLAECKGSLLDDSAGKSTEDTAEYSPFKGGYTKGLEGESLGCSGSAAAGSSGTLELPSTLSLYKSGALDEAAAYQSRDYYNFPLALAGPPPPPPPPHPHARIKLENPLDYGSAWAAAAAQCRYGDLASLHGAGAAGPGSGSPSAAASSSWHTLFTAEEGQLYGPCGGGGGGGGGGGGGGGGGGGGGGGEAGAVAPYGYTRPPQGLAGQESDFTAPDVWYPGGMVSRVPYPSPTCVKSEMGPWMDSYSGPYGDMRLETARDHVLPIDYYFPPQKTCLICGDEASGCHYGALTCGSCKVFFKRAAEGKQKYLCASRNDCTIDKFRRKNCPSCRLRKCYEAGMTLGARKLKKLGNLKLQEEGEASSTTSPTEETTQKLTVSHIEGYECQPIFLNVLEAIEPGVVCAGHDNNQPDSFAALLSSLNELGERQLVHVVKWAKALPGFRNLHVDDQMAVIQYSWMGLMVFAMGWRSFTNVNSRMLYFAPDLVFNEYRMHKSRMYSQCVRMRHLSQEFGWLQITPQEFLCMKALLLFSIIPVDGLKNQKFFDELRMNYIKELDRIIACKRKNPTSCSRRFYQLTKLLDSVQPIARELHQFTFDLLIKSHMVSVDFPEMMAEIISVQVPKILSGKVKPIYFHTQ

A short description of test [1]: STM_H9_NormalizedViability: Cytotoxicity Assessment at 120 hours in the Stemina devTOX quickPredict H9 human embryonic stem cell (hESC)-based Assay (AID 2283784). A digest of the protocol:
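Pluripotent H9 hESCs were exposed, with chemical and media replaced every 24 h. Viability was read by CellTiter-Fluor fluorescence, background-corrected and normalized to the 0.1% DMSO neutral control per plate. Loss of signal was fitted.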

In test [2] the target is GAL4 Transcription Factor (Internal Marker), GAL4 (gene 855828) (UniProt P04386). Kind of test: ATG_GAL4_XSP1: Attagene TRANS-FACTORIAL Multi-Species (XSP1) HepG2 Assay for GAL4 Transcription Factor (Internal Marker) (AID 2283789). The method, boiled down:
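HepG2 cells transiently transfected with multiplexed GAL4-UAS reporter units were exposed for 24 h with 3 nM 6-alpha-fluorotestosterone present. Reporter mRNA was quantified by RT-PCR, FAM labelling, HpaI digestion and capillary electrophoresis; background-control readout, gain-of-signal versus DMSO.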

A short description of test [3]: ATG_M_06_XSP1: Attagene TRANS-FACTORIAL Multi-Species (XSP1) HepG2 Assay for M06 Transcription Factor (Internal Marker) (AID 2283790). A digest of the protocol: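 Transfected HepG2 multi-reporter system treated 24 h in the presence of 3 nM 6-alpha-fluorotestosterone. The M06 internal marker transcript was quantified by RT-PCR with capillary electrophoresis as a background control, and gain of signal was scored versus DMSO.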

The nature of test [4]: ATG_M_61_XSP1: Attagene TRANS-FACTORIAL Multi-Species (XSP1) HepG2 Assay for M61 Transcription Factor (Internal Marker) (AID 2283797). The method, boiled down:
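HepG2 cells transiently transfected with multiplexed GAL4-driven reporter units, dosed 24 h with 3 nM 6-alpha-fluorotestosterone present. Reporter mRNA quantified by RT-PCR, 6-FAM labelling, HpaI digestion and capillary electrophoresis; internal-marker background control, gain of signal versus DMSO.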

Test [5] is described as follows: ATG_M_32_XSP1: Attagene TRANS-FACTORIAL Multi-Species (XSP1) HepG2 Assay for M32 Transcription Factor (Internal Marker) (AID 2283799). A digest of the protocol:
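HepG2 cells transiently transfected with multi-species TRANS reporter units, dosed 24 h with 3 nM 6-alpha-fluorotestosterone present. Internal-marker reporter mRNA quantified by RT-PCR and capillary electrophoresis; positive-direction fit versus DMSO.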

The target in test [6] is mouse Peroxisome Proliferator-activated Receptor gamma (PPARg), Pparg (gene 19016) (UniProt P37238). The test is described as follows: ATG_mPPARg_XSP1: Attagene TRANS-FACTORIAL Multi-Species (XSP1) HepG2 Assay for mouse Peroxisome Proliferator-activated Receptor gamma (PPARg) (AID 2283802). A digest of the protocol: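 HepG2 cells transiently transfected with GAL4-UAS reporter units driven by mouse PPARg–GAL4 chimera; 3 nM 6-alpha-fluorotestosterone present. After 24 h dosing, reporter mRNA quantified by RT-PCR, fluorescent labelling and capillary electrophoresis; gain of signal versus DMSO.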
Chain of mouse Peroxisome Proliferator-activated Receptor gamma (PPARg), Pparg (gene 19016) (P37238 whole entry, looked up, the tested form may be a part): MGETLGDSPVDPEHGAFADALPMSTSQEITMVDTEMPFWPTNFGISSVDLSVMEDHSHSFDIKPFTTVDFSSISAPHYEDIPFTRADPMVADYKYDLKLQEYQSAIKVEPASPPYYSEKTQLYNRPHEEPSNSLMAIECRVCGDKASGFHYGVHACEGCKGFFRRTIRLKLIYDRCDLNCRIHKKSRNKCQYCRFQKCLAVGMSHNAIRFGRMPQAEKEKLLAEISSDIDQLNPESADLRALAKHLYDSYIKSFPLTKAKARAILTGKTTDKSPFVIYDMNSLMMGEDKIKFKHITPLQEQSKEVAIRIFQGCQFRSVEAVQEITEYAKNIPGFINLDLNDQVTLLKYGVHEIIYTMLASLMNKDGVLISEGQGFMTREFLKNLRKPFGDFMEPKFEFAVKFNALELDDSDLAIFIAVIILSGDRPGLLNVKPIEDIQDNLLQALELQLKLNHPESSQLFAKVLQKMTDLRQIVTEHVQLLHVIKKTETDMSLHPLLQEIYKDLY

Test [7] has as its target Nuclear receptor subfamily 1 group I member 2 (Mus musculus) (UniProt O54915). Kind of test: ATG_mPXR_XSP1: Attagene TRANS-FACTORIAL Multi-Species (XSP1) HepG2 Assay for mouse Pregnane X Receptor (PXR) (AID 2283803). A digest of the protocol: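 Transiently transfected HepG2 cells expressing a receptor-Gal4 chimera drive a GAL4-UAS reporter; 3 nM 6-alpha-fluorotestosterone included. Reporter mRNA read 24 h post-dose by RT-PCR and capillary electrophoresis; gain of signal relative to DMSO.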

Test [8] deals with frog Thyroid hormone Receptor alpha (TRa), thra-a (gene 397942) (UniProt P15204). The test is described as follows: ATG_frTRa_XSP1: Attagene TRANS-FACTORIAL Multi-Species (XSP1) HepG2 Assay for frog Thyroid hormone Receptor alpha (TRa) (AID 2283804). The method, boiled down:
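HepG2 cells transiently transfected with frog TRa-GAL4 chimeric reporter units, dosed 24 hr with 3 nM 6-alpha-fluorotestosterone present; reporter mRNA quantified by RT-PCR, fluorescent labelling and capillary electrophoresis, gain of signal versus DMSO.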

The target of test [9] is human Thyroid hormone Receptor alpha (TRa), THRA (gene 7067) (UniProt P10827). Kind of test: ATG_hTRa_XSP1: Attagene TRANS-FACTORIAL Multi-Species (XSP1) HepG2 Assay for human Thyroid hormone Receptor alpha (TRa) (AID 2283805). A digest of the protocol:
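HepG2 cells transiently transfected with GAL4-UAS reporter units expressing chimeric NR-Gal4 proteins, dosed 24 hours with 3 nM 6-alpha-fluorotestosterone present. Reporter mRNA measured by RT-PCR and capillary electrophoresis; gain of signal fitted versus DMSO.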

Test [10] deals with turtle Thyroid Hormone Receptor, alpha (TRa), gene 101949057. The test is described as follows: ATG_trTRa_XSP1: Attagene TRANS-FACTORIAL Multi-Species (XSP1) HepG2 Assay for turtle Thyroid Hormone Receptor, alpha (TRa) (AID 2283806). A digest of the protocol: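 HepG2 cells transiently transfected with GAL4-UAS reporter units and chimeric receptor-Gal4 constructs, with 3 nM 6-alpha-fluorotestosterone present. Reporter mRNA was quantified 24 h after dosing by RT-PCR, 6-FAM labelling and capillary electrophoresis; gain of signal versus DMSO.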

For test [11], the target named is zebrafish Thyroid Hormone Receptor alpha (TRa), thraa (gene 30670) (UniProt Q98867). The test is described as follows: ATG_zfTRa_XSP1: Attagene TRANS-FACTORIAL Multi-Species (XSP1) HepG2 Assay for zebrafish Thyroid Hormone Receptor alpha (TRa) (AID 2283807). The method, boiled down:
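HepG2 cells transiently transfected with GAL4-UAS reporter units including a zebrafish TRa–Gal4 chimera, dosed 24 h with 3 nM 6-alpha-fluorotestosterone present. Reporter mRNA quantified by RT-PCR and capillary electrophoresis; gain versus DMSO.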

Test [12] has as its target human Thyroid hormone Receptor beta (TRb), THRB (gene 7068) (UniProt P10828). Kind of test: ATG_hTRb_XSP1: Attagene TRANS-FACTORIAL Multi-Species (XSP1) HepG2 Assay for human Thyroid hormone Receptor beta (TRb) (AID 2283808). The method, boiled down:
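HepG2 cells transiently transfected with reporter units driving GAL4-UAS reporters for chimeric NR-Gal4 proteins; 24 h chemical exposure with 3 nM 6-alpha-fluorotestosterone present. Reporter mRNA quantified by RT-PCR and capillary electrophoresis, gain of signal versus DMSO.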

In test [13] the target is zebrafish Thyroid Hormone Receptor beta (TRb), thrb (gene 30607) (UniProt Q9PVE4). The test is described as follows: ATG_zfTRb_XSP1: Attagene TRANS-FACTORIAL Multi-Species (XSP1) HepG2 Assay for zebrafish Thyroid Hormone Receptor beta (TRb) (AID 2283809). The method, boiled down:
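HepG2 cells transiently transfected with multiplexed GAL4-UAS reporter units expressing chimeric zebrafish TRb–Gal4. Dosed 24 h with 3 nM 6-alpha-fluorotestosterone present; reporter mRNA measured by RT-PCR, HpaI digestion and capillary electrophoresis; gain of signal versus DMSO.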

Test [14] can be described thus: ATG_XTT_Cytotoxicity_XSP1: Cytotoxicity Assessment in the Attagene TRANS-FACTORIAL Multi-Species (XSP1) HepG2 Assay (AID 2283810). A digest of the protocol:
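XTT viability readout taken at 24 hours post-dosing in HepG2 liver cells co-treated with 3 nM 6-alpha-fluorotestosterone. Signal loss relative to DMSO controls reflects cytotoxicity.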

Each structure is given as a SMILES string. Results filed as inconclusive are left out. Where a structure was tested more than once in an assay, its records may differ in their call. Activity calls are given as the source filed them. Rule for the calls: active = hit-call score of the fitted dose curve at least 0.9, where 1 is the maximum; inconclusive = response in the unintended direction; inactive = score below 0.9.

Chain of zebrafish Thyroid Hormone Receptor beta (TRb), thrb (gene 30607) (Q9PVE4 whole entry, looked up, the tested form may be a part): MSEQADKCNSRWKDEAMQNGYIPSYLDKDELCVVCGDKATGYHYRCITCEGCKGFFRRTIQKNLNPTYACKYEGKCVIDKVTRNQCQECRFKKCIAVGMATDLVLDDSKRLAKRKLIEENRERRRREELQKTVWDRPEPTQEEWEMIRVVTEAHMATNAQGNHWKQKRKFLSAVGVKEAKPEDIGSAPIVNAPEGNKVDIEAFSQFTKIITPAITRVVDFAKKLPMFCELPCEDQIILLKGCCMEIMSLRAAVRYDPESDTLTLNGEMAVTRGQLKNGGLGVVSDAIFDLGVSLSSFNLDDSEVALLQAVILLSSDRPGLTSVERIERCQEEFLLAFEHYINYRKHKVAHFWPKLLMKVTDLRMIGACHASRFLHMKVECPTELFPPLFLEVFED
Chain of human Thyroid hormone Receptor beta (TRb), THRB (gene 7068) (P10828 whole entry, looked up, the tested form may be a part): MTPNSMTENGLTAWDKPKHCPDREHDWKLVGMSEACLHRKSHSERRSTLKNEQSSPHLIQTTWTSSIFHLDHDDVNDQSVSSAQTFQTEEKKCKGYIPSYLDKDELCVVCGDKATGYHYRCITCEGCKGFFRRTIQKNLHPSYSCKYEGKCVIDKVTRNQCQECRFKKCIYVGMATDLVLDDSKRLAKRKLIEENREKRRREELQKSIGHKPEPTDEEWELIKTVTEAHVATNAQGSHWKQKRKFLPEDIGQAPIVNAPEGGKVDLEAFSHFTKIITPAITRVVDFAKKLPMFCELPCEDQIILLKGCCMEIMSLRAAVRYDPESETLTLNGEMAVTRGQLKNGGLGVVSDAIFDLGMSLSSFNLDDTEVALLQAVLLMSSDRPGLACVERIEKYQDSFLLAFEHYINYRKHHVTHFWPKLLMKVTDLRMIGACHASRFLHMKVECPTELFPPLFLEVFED
Chain of zebrafish Thyroid Hormone Receptor alpha (TRa), thraa (gene 30670) (Q98867 whole entry, looked up, the tested form may be a part): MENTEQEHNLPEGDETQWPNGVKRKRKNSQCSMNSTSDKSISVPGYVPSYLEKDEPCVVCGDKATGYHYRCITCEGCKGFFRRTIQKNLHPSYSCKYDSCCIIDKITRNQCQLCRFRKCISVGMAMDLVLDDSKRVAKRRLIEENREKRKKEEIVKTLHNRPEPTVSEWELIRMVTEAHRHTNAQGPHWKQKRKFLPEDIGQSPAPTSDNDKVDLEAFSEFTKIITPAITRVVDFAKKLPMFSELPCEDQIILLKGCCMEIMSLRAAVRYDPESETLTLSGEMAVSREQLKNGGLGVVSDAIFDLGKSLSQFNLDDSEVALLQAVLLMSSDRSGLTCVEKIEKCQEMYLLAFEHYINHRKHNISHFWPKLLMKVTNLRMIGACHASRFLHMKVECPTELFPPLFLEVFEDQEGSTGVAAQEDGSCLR
Chain of frog Thyroid hormone Receptor alpha (TRa), thra-a (gene 397942) (P15204 whole entry, looked up, the tested form may be a part): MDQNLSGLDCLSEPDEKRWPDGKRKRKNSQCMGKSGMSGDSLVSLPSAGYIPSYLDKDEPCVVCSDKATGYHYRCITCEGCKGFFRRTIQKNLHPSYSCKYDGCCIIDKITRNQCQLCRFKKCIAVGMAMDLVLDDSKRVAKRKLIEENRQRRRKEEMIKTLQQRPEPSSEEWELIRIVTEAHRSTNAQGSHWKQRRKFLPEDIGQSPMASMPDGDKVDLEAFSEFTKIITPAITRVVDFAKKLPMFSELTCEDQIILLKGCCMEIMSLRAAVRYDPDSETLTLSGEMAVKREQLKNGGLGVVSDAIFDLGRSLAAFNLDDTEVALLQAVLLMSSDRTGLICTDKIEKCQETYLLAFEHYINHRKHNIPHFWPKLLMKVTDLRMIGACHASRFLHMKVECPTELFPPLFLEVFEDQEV
Chain of human Thyroid hormone Receptor alpha (TRa), THRA (gene 7067) (P10827 whole entry, looked up, the tested form may be a part): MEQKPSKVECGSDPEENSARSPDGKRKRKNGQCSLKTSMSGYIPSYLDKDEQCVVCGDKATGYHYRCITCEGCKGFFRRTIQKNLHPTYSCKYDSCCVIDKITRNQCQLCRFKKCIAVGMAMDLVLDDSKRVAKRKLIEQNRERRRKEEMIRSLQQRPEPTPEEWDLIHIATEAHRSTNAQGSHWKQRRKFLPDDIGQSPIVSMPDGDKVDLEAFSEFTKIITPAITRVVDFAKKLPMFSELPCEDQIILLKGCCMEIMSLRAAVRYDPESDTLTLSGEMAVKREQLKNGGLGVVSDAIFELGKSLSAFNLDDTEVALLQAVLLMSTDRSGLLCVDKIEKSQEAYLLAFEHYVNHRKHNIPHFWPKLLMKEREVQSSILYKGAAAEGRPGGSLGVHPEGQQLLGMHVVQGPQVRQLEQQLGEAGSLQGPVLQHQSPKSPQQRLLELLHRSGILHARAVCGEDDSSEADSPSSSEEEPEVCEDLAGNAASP
Chain of GAL4 Transcription Factor (Internal Marker), GAL4 (gene 855828) (P04386 whole entry, looked up, the tested form may be a part): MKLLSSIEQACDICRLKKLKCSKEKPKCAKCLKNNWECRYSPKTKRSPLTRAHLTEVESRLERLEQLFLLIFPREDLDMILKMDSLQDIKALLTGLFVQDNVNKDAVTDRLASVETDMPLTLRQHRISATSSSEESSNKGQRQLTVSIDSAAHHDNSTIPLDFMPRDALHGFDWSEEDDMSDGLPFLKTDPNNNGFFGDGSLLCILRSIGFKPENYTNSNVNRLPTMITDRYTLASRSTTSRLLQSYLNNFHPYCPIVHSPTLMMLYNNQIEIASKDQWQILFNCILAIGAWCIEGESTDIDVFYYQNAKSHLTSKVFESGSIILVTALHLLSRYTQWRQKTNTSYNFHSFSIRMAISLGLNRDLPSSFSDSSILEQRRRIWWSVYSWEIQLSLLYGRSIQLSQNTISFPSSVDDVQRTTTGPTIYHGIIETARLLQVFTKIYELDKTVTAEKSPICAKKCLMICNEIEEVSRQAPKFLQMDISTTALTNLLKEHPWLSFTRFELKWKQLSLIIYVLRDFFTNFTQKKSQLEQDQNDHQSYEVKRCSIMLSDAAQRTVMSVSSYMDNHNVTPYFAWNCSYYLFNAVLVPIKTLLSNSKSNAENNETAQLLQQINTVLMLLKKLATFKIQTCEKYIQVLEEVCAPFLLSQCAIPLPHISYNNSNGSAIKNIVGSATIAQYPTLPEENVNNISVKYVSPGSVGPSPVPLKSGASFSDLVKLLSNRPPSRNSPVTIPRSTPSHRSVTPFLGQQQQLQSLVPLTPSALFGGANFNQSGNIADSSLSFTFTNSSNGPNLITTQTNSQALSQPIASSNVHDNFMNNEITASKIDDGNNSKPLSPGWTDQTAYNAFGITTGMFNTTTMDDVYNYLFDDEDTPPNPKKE
Chain of Nuclear receptor subfamily 1 group I member 2 (Mus musculus) (O54915 whole entry, looked up, the tested form may be a part): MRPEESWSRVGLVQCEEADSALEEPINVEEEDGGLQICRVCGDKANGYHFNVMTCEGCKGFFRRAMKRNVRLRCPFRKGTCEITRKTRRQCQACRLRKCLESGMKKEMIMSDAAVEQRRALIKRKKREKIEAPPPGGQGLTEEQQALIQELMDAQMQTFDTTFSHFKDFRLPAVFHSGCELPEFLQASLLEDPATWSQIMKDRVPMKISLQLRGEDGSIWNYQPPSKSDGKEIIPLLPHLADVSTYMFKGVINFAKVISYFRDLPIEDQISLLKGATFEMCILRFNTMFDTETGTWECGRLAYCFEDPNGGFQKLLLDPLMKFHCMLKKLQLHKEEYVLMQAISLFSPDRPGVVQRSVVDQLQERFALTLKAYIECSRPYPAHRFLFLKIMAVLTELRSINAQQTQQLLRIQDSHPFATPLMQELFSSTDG

Broadly, the AC50 is the midpoint of the concentration-response curve, whichever way the signal moves. Consider `NS(=O)(=O)C(F)(F)C(F)(F)C(F)(F)C(F)(F)C(F)(F)C(F)(F)C(F)(F)C(F)(F)F`, for which, in the test with AR (gene 367), the AC50 is 66.1 µM (active).

`c1cc2ccc3cccc4ccc(c1)c2c34`: the AC50 with AR (gene 367) is 25.5 µM (active).

For `O=NN(c1ccccc1)c1ccccc1`, the outcome in test [1] was inactive.

Regarding `CCCCCCOC(=O)c1ccccc1C(=O)OCCCCCC`, the outcome in test [1] was inactive.

As for `C=CC(=O)NCNC(=O)C=C`, the AC50 in test [1] is 50 µM (active). Besides, the result with AR (gene 367) was inactive.

With `CC1=C2C[C@H]3[C@@H](CC=C4C[C@@H](O)CC[C@@]43C)[C@@H]2CC[C@]12O[C@@H]1C[C@H](C)CN[C@H]1[C@H]2C`, in test [1], the outcome was inactive. In the test with AR (gene 367), the half-maximal activity concentration (AC50) was 80.8 µM (active).

Turning to `Oc1ccc(C(c2ccc(O)cc2)(C(F)(F)F)C(F)(F)F)cc1`, the result in test [1], in test [2], in test [3], in test [4], in test [5] and in test [7] was inactive. The result in test [8], in test [9], in [10], in [11], in test [12] and in test [13] was inactive. Besides, the AC50 in [6] was 33.4 µM (active); in [12] it was 62.3 µM (active); in test [14] it was 81.2 µM (active).

For the molecule `c1ccc(-c2ccccc2)cc1`, the result with AR (gene 367) was inactive.

Consider `Clc1ccc(C(Cl)(Cl)Cl)cc1`, for which the AC50 in test [1] was 83.6 µM (active).

In the case of `CCCCCCCCCC[N+](C)(C)CCCCCCCCCC`, the half-maximal activity concentration (AC50) in test [1] is 2.5 µM (active).

For `O=C(NC(=O)c1c(F)cccc1F)Nc1cc(Cl)c(OC(F)(F)C(F)F)c(Cl)c1`, the AC50 in the test with AR (gene 367) is 50 µM (active).

On to `CCC(=O)O[C@H]1CC[C@H]2[C@@H]3CCC4=CC(=O)CC[C@]4(C)[C@H]3CC[C@]12C`, for which the AC50 in test [1] was 28.6 µM (active).

As to `Cc1cc(O)ccc1Cl`, the result in [1] was inactive.

With `COS(=O)(=O)OC`, in test [1], the outcome was inactive.

These data come from PubChem BioAssay (EPA / NIEHS).
